Assay results as given in PubChem BioAssay (EPA / NIEHS).
Where “and” joins values, the source holds several entries; their conditions need not be identical. Equal entries are not always repeated. Calls of active or inactive are those of the source. The calls were made as follows: active = hit-call score of the fitted dose curve at least 0.9, where 1 is the maximum; inactive = score below 0.9.

These compounds were tested on Monokine induced gamma interferon (MIG), CXCL9 (gene 4283) (assay: BSK_hDFCGF_MIG: BioMAP Diversity Plus: hDFCGF Assay for Monokine induced gamma interferon (MIG) Biomarker Activity (AID 2283063)). Conditions: primary human foreskin fibroblasts; actives raise or lower the signal.
Experimental: BSK_hDFCGF is a cell-based, multiplexed-readout assay that uses foreskin fibroblast, a human skin primary cell, with measurements taken at 24 hours after chemical dosing in a 96-well plate.BSK_hDFCGF_MIG is an assay component measured in the BSK_hDFCGF assay. It measures MIG antibody related to regulation of gene expression using ELISA technology.Data from the assay component BSK_hDFCGF_MIG was analyzed into 1 assay endpoint. This assay endpoint, BSK_hDFCGF_MIG, was analyzed with bidirectional fitting relative to DMSO as the negative control and baseline of activity. Using a type of binding reporter, gain or loss-of-signal activity can be used to understand changes in the signaling as they relate to the gene CXCL9. Furthermore, this assay endpoint can be referred to as a primary readout, because this assay has produced multiple assay endpoints where this one serves a signaling function. To generalize the intended target to other relatable targets, this assay endpoint is annotated to the cytokine intended target family, where the subfamily is chemotactic factor.
The levels of cell surface (or secreted, indicated by the prefix "s") biomarker endpoints were measured by ELISA. Overt cytotoxicity to cells in confluent adherent cultures (all systems other than the BT system) was assessed by measuring total protein levels using sulforhodamine B (SRB) staining in parallel cultures at the time of biomarker measurements, indicated as SRB endpoints. For proliferation assays for adherent cell types, individual cell types are cultured at sub-confluence and relative cell numbers quantified by SRB staining at time points optimized for each system (48 h: 3C and CASM3C systems; 72 h: BT and HDF3CGF systems; 96 h: SAg system). SRB was performed by staining cells with 0.1% SRB after fixation with 10% TCA and reading wells at 560 nm.Viability and proliferation of PBMC (T cells) was quantified by Alamar Blue reduction for the SAg and BT systems. For PBMC viability (referred to as PBMC Cytotoxicity within the assay endpoint names), cells were plated (75,000/well in a 96-well plate) and then chemical samples added for 1 h before addition of activators, SEB and TSST-1 (20 ng/mL final concentration each). Cells were incubated for 90 h. Then, Alamar Blue (20 uL/well) (Invitrogen, Cat DAL1100) was added for 6 h, and the plates were read with a fluorescence microplate reader at 546/580 nm (excitation/emission). For PBMC proliferation, cells were plated and activated as above but incubated for only 16 h prior to addition of Alamar Blue. Plates were read after 6 h.
With `C=CCOCC(O)CCl` (stereo unspecified) the outcome was “inactive”.
With `C=C[Si](OC(C)=O)(OC(C)=O)OC(C)=O` the outcome was “inactive”.
In the case of `CCCCC(CC)COCC1CO1` (stereo unspecified), the outcome is reported as “inactive”.
`CCCCNc1ccc(NCCCC)c2c1C(=O)c1ccccc1C2=O` was tested, and the outcome was “inactive”.
In the case of `O=Nc1ccc(O)cc1`, the outcome is reported as “inactive”.
With `S=C(NC1CCCCC1)NC1CCCCC1` the outcome was “inactive”.
`O=C(Nc1ccccc1SSc1ccccc1NC(=O)c1ccccc1)c1ccccc1` was tested, and the outcome was “inactive”.
For `O=C1CCCN1CCO`, the outcome was “inactive”.
For `CCOC(=O)c1ccccc1C(=C1C=C(Br)C(=O)C(Br)=C1)c1cc(Br)c(O)c(Br)c1`, the AC50 was 3.85 µM (active) and 3.76 µM (active).
With `CCO[Si](C)(OCC)OCC` the outcome was “inactive”.
For `CCCCC/C=C\C/C=C\CCCCCCCC(=O)OC`, the AC50 was 35.3 µM (active).
With `CCCCCCCCc1ccc(Nc2ccc(CCCCCCCC)cc2)cc1` the outcome was “inactive”.
For `CC1OC1C1CCC2(C)OC2C1` (stereo unspecified), the outcome was “inactive”.
For `CCCCC(CC)COC(=O)c1ccccc1O` (stereo unspecified), the AC50 was 15 µM (active).
In the case of `O=C(c1ccc(O)cc1)c1ccc(O)cc1O`, the outcome is reported as “inactive”.
For `COCc1c(C(C)C)nc(C(C)C)c(/C=C/[C@@H](O)C[C@@H](O)CC(=O)O)c1-c1ccc(F)cc1`, the outcome was “inactive”.
For `c1ccc(-c2ccccn2)nc1`, the outcome was “inactive”.
For `C=CC(=O)OCC(Br)CBr` (stereo unspecified), the AC50 was 6.57 µM (active).
In the case of `N#[N+]c1ccc2c(S(=O)(=O)[O-])cccc2c1O`, the outcome is reported as “inactive”.
In the case of `COc1ccc2nc(N)sc2c1`, the outcome is reported as “inactive”.
`CC(C)(c1cc(Br)c(OCCO)c(Br)c1)c1cc(Br)c(OCCO)c(Br)c1` was tested, and the AC50 was 13.1 µM (active).
`O=c1c2ccccc2oc2ccccc12` was tested, and the outcome was “inactive”.
With `c1ccc2c(c1)ccc1ncccc12` the outcome was “inactive”.
`CN1C(=O)N(C)C(O)C1O` (stereo unspecified) was tested, and the outcome was “inactive”.
In the case of `Nc1ccc(N)c(Cl)c1`, the AC50 is reported as 17.2 µM (active) and 17.5 µM (active).
With `C=CC=CC=CCCCCC` the outcome was “inactive”.
With `CCOc1nc(F)cc2nc(S(=O)(=O)Nc3c(Cl)cccc3C(=O)OC)nn12` the outcome was “inactive”.
In the case of `O=C(Cl)c1cc(C(=O)Cl)cc(C(=O)Cl)c1`, the AC50 is reported as 16.1 µM (active).
With `CCO[Si](CCCN=C=O)(OCC)OCC` the outcome was “inactive”.
`CO[Si](OC)(OC)c1ccccc1` was tested, and the outcome was “inactive”.
For `C/C=C\C/C=C/CCCCCCCCOC(C)=O`, the AC50 was 28.3 µM (active).
With `C#CC1(O)CC[C@H]2[C@@H]3CCC4=CCCC[C@@H]4[C@H]3CC[C@@]21C` (stereo partly specified) the AC50 was 35 µM (active).
With `CCCCCCCCCCCCCCCC[N+](C)(C)CC` the AC50 was 3.45 µM (active).
For `c1ccc2c(c1)ccc1cc3c(ccc4ccccc43)cc12`, the outcome was “inactive”.
For `C=CCOc1c(Br)cc(Br)cc1Br`, the AC50 was 20 µM (active).
For `CC(C)C(=O)C(C)C`, the outcome was “inactive”.
